Reference: PubChem BioAssay AID588331 (National Center for Advancing Translational Sciences (NCATS), 2011)
Records with an inconclusive call do not appear. The source made the active and inactive calls. Calls follow the shape of the dose curve; as a rule, active = well fitted inhibition curve with a large enough effect; inconclusive = small, poorly fitted or top-dose-only effect; inactive = flat fitted curve, though single readings scatter.

Each compound was assayed on Trypanosoma brucei 6-phosphofructokinase (PFK) (assay: Confirmatory Assay to Find Inhibitors of T. brucei phosphofructokinase: High F6P). Conditions: Kinase-Glo luminescence; series mostly up to 57.5 µM.
Source text: Various species of the protozoan family Trypanosomatidae are responsible for a range of serious human diseases in tropical and subtropical areas of the world. […] Many of the disorders caused by trypanosomatids are fatal if left untreated, but most currently used drugs are inefficient and toxic. […] Oxidative metabolism involving the mitochondrial tricarboxylic acid cycle and oxidative phosphorylation are repressed in these parasites, and recent RNA interference (RNAi) experiments have shown that even partial depletion of certain individual glycolytic enzymes can lead to the death of cultured parasites. One such glycolytic enzyme, phosphofructokinase (PFK), catalyzes the formation of fructose-1,6-bisphosphate (F1,6BP) and ADP from fructose-6-phosphate (F6P) and ATP, and in many metabolic circumstances makes an important contribution to the control of flux through the glycolytic pathway. As a specific glycolytic target, PFK is particularly attractive as it catalyzes the first irreversible step in glycolysis, and structural and kinetic studies have shown very substantial and essential differences from corresponding host enzymes, allowing for the discovery of parasite-selective inhibitors. A luminescent secondary assay was also performed that used luciferase-based nucleotide detection (ADP-Glo, Promega) similar to the qHTS, but that alternatively used saturating concentrations (10x Km concentrations) of ATP or F6P to determine if inhibitor potencies were shifted due to particular substrate competition. […] NIH Molecular Libraries Probe Production Network [MLPCN] NIH Chemical Genomics Center [NCGC] Grant: 1 R03 MH092153-01 PI Name: Malcolm Walkinshaw, University of Edinburgh
Substrate buffer was dispensed into white, solid 1536-well plates at 3 uL/well in 0.1M triethanolamine (TEA) buffer, pH 8.0, containing final concentrations of 5 mM MgCl2 and 0.01% Tween20. Standard substrate buffer contained 0.5 mM fructose-6-phosphate (F6P) and 0.1 mM ATP, high ATP substrate buffer contained 0.5 mM fructose-6-phosphate (F6P) and 1mM ATP, high F6P substrate buffer contained 5mM fructose-6-phosphate (F6P) and 0.1 mM ATP, and high ATP/F6P buffer contained 5 mM fructose-6-phosphate (F6P) and 1 mM ATP. Then, 23 nl of compounds or DMSO were delivered to each well using a pin tool. One uL of T. brucei PFK (0.1 M TEA, 0.01% Tween20, 0.1% bovine serum albumin (BSA) and 1.25 nM PFK, final concentrations) was then dispensed, and plates were incubated at room temperature for 45 min. The luminescent detection reagent, Kinase-Glo Plus (Promega), was then added at 2ul/well and incubated for ten minutes at room temperature. The plates were measured on a ViewLux plate reader for luminescent signal using a clear filter with a one second exposure. The %Activity was determined from the corrected luminescence values. 1x (1.25nM) and 0x PFK enzyme controls (untreated) were included to normalize %Activity of identified inhibitors; 0x enzyme values corresponded to 100%Activity (full inhibition), while 1x PFK enzyme values were used to normalize 0% Activity (no inhibition).

**Q.** How did the Potency turn out when O=C(Cc1ccc(Cl)c(Cl)c1)Nc1ccc(S(=O)(=O)Nc2ccon2)cc1 was run?
**A.** 2.06 µM (active)

**Q.** Which Potency does the source give for COc1ccc(CC(=O)Nc2ccc(S(=O)(=O)Nc3cc(C)on3)cc2)cc1C here?
**A.** inactive

**Q.** How did the Potency turn out when Cc1cc(NS(=O)(=O)c2ccc(N(C)C(=O)Cc3ccc(Cl)c(Cl)c3)cc2)no1 was run?
**A.** 10.3 µM (active)

**Q.** With Cc1cc(NC(=O)c2csc(NC(=O)Cc3ccc(Cl)c(Cl)c3)n2)no1 as the compound, how does the Potency read?
**A.** inactive

**Q.** Which Potency does the source give for O=C(Cc1ccc(Cl)c(Cl)c1)Nc1ccc(S(=O)(=O)Nc2ccn[nH]2)cc1 here?
**A.** 5.8 µM (active)

**Q.** With O=C(Cc1ccc(Cl)c(Cl)c1)Nc1ccc(S(=O)(=O)Nc2cccc(O)c2)cc1 as the compound, how does the Potency read?
**A.** 14.6 µM (active)

**Q.** How did the Potency turn out when Cc1cc(NS(=O)(=O)C2CCN(C(=O)Cc3ccc(Cl)c(Cl)c3)CC2)no1 was run?
**A.** inactive

**Q.** For Cc1cc(NS(=O)(=O)c2ccc(NC(=O)Cc3ccc(Cl)c(Cl)c3)cc2)n(C)n1, which Potency is on record?
**A.** 13 µM (active)

**Q.** How did the Potency turn out when COc1ccc(CC(=O)Nc2ccc(S(=O)(=O)Nc3cc(C)on3)cc2)cc1OC was run?
**A.** inactive

**Q.** Cc1cc(NS(=O)(=O)c2ccc(NC(=O)Cc3ccc(Cl)c(Cl)c3)cc2)on1 was tested. Which Potency did it give?
**A.** 3.26 µM (active)

**Q.** How did the Potency turn out when Cc1cc(NS(=O)(=O)c2ccc(NS(=O)(=O)Cc3ccc(Cl)c(Cl)c3)cc2)no1 was run?
**A.** inactive

**Q.** How did the Potency turn out when O=C(Cc1ccc(Cl)c(Cl)c1)Nc1ccc(S(=O)(=O)Nc2cncnc2)cc1 was run?
**A.** 9.19 µM (active)

**Q.** Which Potency does the source give for O=C(Cc1ccc(Cl)c(Cl)c1)Nc1ccc(S(=O)(=O)Nc2ccc(C(=O)O)cc2)cc1 here?
**A.** 4.11 µM (active)

**Q.** Which Potency does the source give for Cc1cc(NS(=O)(=O)c2ccc(NC(=O)C(C)(C)c3ccc(Cl)c(Cl)c3)cc2)no1 here?
**A.** inactive

**Q.** How did the Potency turn out when Cc1cc(N(C)S(=O)(=O)c2ccc(NC(=O)Cc3ccc(Cl)c(Cl)c3)cc2)no1 was run?
**A.** 16.3 µM (active)

**Q.** CCOC(=O)c1cccc(NS(=O)(=O)c2ccc(NC(=O)Cc3ccc(Cl)c(Cl)c3)cc2)c1 was tested. Which Potency did it give?
**A.** inactive

**Q.** For Cc1cc(NS(=O)(=O)c2ccc(NC(=O)Cc3ccccc3)cc2)no1, which Potency is on record?
**A.** inactive

**Q.** Which Potency does the source give for Cc1cc(NS(=O)(=O)c2ccc(NC(=O)Cc3ccc(C)c(C)c3)cc2)no1 here?
**A.** inactive

**Q.** Cc1cc(NS(=O)(=O)c2ccc(C(=O)NCc3ccc(Cl)c(Cl)c3)cc2)no1 was tested. Which Potency did it give?
**A.** 25.9 µM (active)

**Q.** How did the Potency turn out when Cc1cc(NS(=O)(=O)c2ccc(NC(=O)c3ccc(Cl)c(Cl)c3)cc2)no1 was run?
**A.** inactive

**Q.** Which Potency does the source give for Cc1cc(NS(=O)(=O)c2ccc(NC(=O)Cc3ccc(Cl)c(F)c3)cc2)no1 here?
**A.** 8.19 µM (active)

**Q.** With Cc1cc(NS(=O)(=O)c2ccc(NC(=O)Cc3ccc(Cl)c(C(F)(F)F)c3)cc2)no1 as the compound, how does the Potency read?
**A.** 5.8 µM (active)

**Q.** O=C(Cc1ccc(Cl)c(Cl)c1)Nc1ccc(S(=O)(=O)Nc2cccc(C(=O)O)c2)cc1 was tested. Which Potency did it give?
**A.** 4.61 µM (active)

**Q.** For Cc1cc(NS(=O)(=O)CCNC(=O)Cc2ccc(Cl)c(Cl)c2)no1, which Potency is on record?
**A.** inactive

**Q.** With Cc1cc(NS(=O)(=O)Cc2ccc(NC(=O)Cc3ccc(Cl)c(Cl)c3)cc2)no1 as the compound, how does the Potency read?
**A.** 16.3 µM (active)

**Q.** Cc1cc(NS(=O)(=O)c2ccc(NC(=O)Cc3ccc(Cl)cc3)cc2)no1 was tested. Which Potency did it give?
**A.** 20.6 µM (active)

**Q.** For O=C(Cc1ccc(Cl)c(Cl)c1)Nc1ccc(S(=O)(=O)O)cc1, which Potency is on record?
**A.** 5.17 µM (active)

**Q.** How did the Potency turn out when Cc1cc(NS(=O)(=O)c2ccc(NC(=O)Cc3ccc(Cl)c(Cl)c3)cc2)no1 was run?
**A.** 3.66 µM (active)

**Q.** Which Potency does the source give for Cc1cc(N[S+](=O)([O-])c2ccc3cc(NC(=O)Cc4ccc(Cl)c(Cl)c4)ccc3c2)no1 here?
**A.** 36.6 µM (active)

**Q.** How did the Potency turn out when Cc1cc(N[S+](=O)([O-])c2ccc(NC(=O)Cc3ccc(Cl)nc3)cc2)no1 was run?
**A.** inactive

**Q.** With Cc1cc(NC(=O)c2ccc(NC(=O)Cc3ccc(Cl)c(Cl)c3)cc2)no1 as the compound, how does the Potency read?
**A.** inactive
